Out of some 69,000 compounds screened, about 8,600 (12%) showed an effect of 50% or more. For the sample, strong results were picked, then their nearest neighbours and some compounds at random.

This test concerns Plasmodium berghei. The experiment in a line: Screen against P. berghei liver stage (PbLuc), transformed with Luciferase, at 10uM. It counts as functional, HepG2. To be noted: tested at 10 uM.
Regarding `Cc1cc(CN(C)CCC(O)c2ccccc2)no1` (stereo not drawn), the INHIBITION turned out to be 30.3%. With `O=C(O)[C@]12CCCN(Cc3ccccc3)C[C@H]1CN(c1ncccn1)C2` the figure was 2.01%; with `CS(=O)(=O)CCn1ccc(NC(=O)c2c(F)cccc2F)n1`, 46.1%; with `NC(=O)COc1ccc(C(=O)N2CCCC(n3ccnc3)C2)cc1` (stereo not drawn), -19.4%. With `Cc1noc(C)c1C(=O)N1CCC(n2cccn2)CC1` the figure was 19.4%; with `CCS(=O)(=O)N1CCCn2nnc(CNC(C)=O)c2C1`, 52.1%. As for `CC1(C(=O)N2CCN(c3cnccn3)CC2)CNCCO1` (stereo not drawn), the INHIBITION is listed as 36.5%. The same measure for `Cc1cc(CN(CC(N)=O)CC(C)C)on1`: 43.2%; for `Cc1cnc(C(=O)N2CCC(C(=O)c3cc(F)ccc3F)CC2)cn1`: -121%; for `Cc1nc(C)c(CC(=O)Nc2nnc(C)s2)c(=O)[nH]1`: 20.1%.

With `CN(CC(=O)NC1CCOCC1)C1CCCN(c2cccnn2)C1` (stereo not drawn), the INHIBITION is reported as 26.5%. The same measure for `CCCC(=O)N1CCCCC1c1nccc(C)n1` (stereo not drawn): 20.8%. The same measure for `c1cc(-c2ccc3c(c2)CCC32CCNCC2)ccn1`: 57.1%. With `O=C(c1ccnc(NC2CC2)c1)N1CCCC1c1cccc(Br)c1` (stereo not drawn) the figure was -96.5%; with `CS(=O)(=O)NCCC(=O)N1CCN(S(=O)(=O)c2ccc(Br)cc2)CC1`, 11.8%. In the case of `CC(NC(=O)CNS(C)(=O)=O)c1ccccc1Oc1ccccc1` (stereo not drawn), the INHIBITION stood at 37.1%.

As to `CCOC(=O)N1CCN(c2nc(NCCCO)c3ccccc3n2)CC1`, the INHIBITION is on record as 51.3%. With `Cc1nc(C2CCCN2C(=O)CCn2cncn2)no1` (stereo not drawn) the figure was -85%; with `COC(=O)CCC(=O)NCc1cccnc1N1CCc2ccccc2C1`, -13.1%.

For `N[C@@H]1CCN(Cc2cc(-c3ccccc3OC(F)(F)F)no2)C[C@H]1O`, the INHIBITION is reported as -48.3%. With `COCC(=O)N1CCC2(CC1)CC(OC)CO2` (stereo not drawn) the figure was 70.4%; with `CN(C)C(=O)[C@@H]1C[C@@H]2[C@@H](CCN2Cc2nccs2)O1`, 44.5%; with `CN(CCn1ccnc1-c1ccccn1)S(C)(=O)=O`, -36%. With `Cc1ccc(Cl)cc1N1CCC(CNC(=O)Cn2cccn2)C1` (stereo not drawn), the INHIBITION is listed as 10.083%. Regarding `O=C1NCCN1C1CCN(Cc2nc(-c3ccccc3)no2)CC1`, the INHIBITION was found to be 92.3%.

On to `O=C(c1ccnc(CC2COc3ccccc3C2)c1)N1CCCC1` (stereo not drawn), for which the INHIBITION is given as 31.5%.

With `CCO[C@H]1CN(C(=O)c2ccc3c(c2)OCO3)[C@@H]2COC[C@H]12`, the INHIBITION was 57.9%. With `Cc1nc(C)n(CC2CCCN(Cc3nnc(-c4ccco4)o3)C2)n1` (stereo not drawn) the figure was -0.79%; with `CCCc1cc(N2CCCC2Cn2nc(C)nc2C)n2ncnc2n1` (stereo not drawn), 53.4%; with `N#Cc1cccc(CN2CC[C@@H]3[C@@H]2CC(=O)N3Cc2cccnc2)c1`, 22.7%. Consider `COCC1c2c(cnn2CC2CC2)CCN1Cc1ccc(C)o1` (stereo not drawn), for which the INHIBITION came out at -52.7%. For `Cn1nc2c(cc1=O)CN(CC(=O)Nc1nccs1)CC2`, the INHIBITION was found to be 13.3%. With `CC(=O)N1CCC(c2nccnc2C)CC1` the figure was -16.1%; with `Cc1cccnc1CCNC(=O)CC1C(=O)NCCN1CCC(C)C` (stereo not drawn), -23%; with `CC(=O)Nc1ccc(C(=O)NCCCn2cccc2)cc1`, 18.7%.

Regarding `Cc1ccc(N2CCCC(NCC3=Cc4ccccc4OC3)C2)nn1` (stereo not drawn), the INHIBITION worked out at -4.94%. The same measure for `CCc1nc(-c2cncnc2C2CCCNC2)no1` (stereo not drawn): 20.25%; for `Cc1cccc(C(=O)NCc2ccc(CS(N)(=O)=O)cc2)n1`: -33.9%. Take `O=C1CC2(CCN(c3nncs3)C2)CN1c1cncnc1` (stereo not drawn): the INHIBITION came out at 15.4%. As to `N#Cc1ccccc1CN1CCCC(c2nccn2CC2CC2)C1` (stereo not drawn), the INHIBITION is 33.4%.

Regarding `Cc1nc2c(c(NCc3ccccc3)n1)CCN(C(=O)NC(C)C)CC2`, the INHIBITION is on record as 66.1%. The same measure for `O=C(O)c1ccccc1-c1ccc(Cn2c(=O)cc[nH]c2=O)cc1`: 2.55%; for `COc1ccc(C(=O)N(C)Cc2ncc(C)c(OC)c2C)c(OC)c1`: 1.11%. The same measure for `Cc1nc(CC(=O)N2CCCN(c3ccc(C#N)cc3)CC2)cs1`: -11.8%; for `COc1ccc2nnc(CCC(=O)Nc3nc4c(s3)CCCC4)n2n1`: -2.09%. The same measure for `COC(=O)c1ccc(CN2CCC(c3n[nH]c(C)n3)CC2)s1`: 16.3%; for `CS(=O)(=O)CCN1CCCC1c1noc(C2CC2)n1` (stereo not drawn): -38.2%.

Take `CCN1C[C@@H]2C[C@H](C(=O)Nc3ccccc3)[C@H](C1)O2`: the INHIBITION is 1.94%. The same measure for `CC(=O)Nc1ncc(S(=O)(=O)N2CCC(C)CC2)s1`: 61.2%; for `COc1cc(N(C)Cc2cc(C(C)(C)C)n[nH]2)ncn1`: -45%; for `CCC1(CC)CC(=O)N(CC(O)c2cccc(Br)c2)C1=O` (stereo not drawn): -8%. The same measure for `Cc1nn(C)c(NC(=O)C2SCCc3ccccc32)c1C` (stereo not drawn): 74%; for `Cn1cc(N2C(=O)CC[C@@H]3[C@H]2CCN3Cc2ccncc2)cn1`: -10.4%. The same measure for `OCC(CO)N1CCC(c2nccnc2Nc2cnccn2)CC1`: -42.9%; for `COc1ccccc1C(=O)N(C)Cc1nnc2ccccn12`: -81.1%; for `CC1(C)CN(Cc2csc(CS(C)(=O)=O)n2)Cc2ccccc21`: 60.8%. As for `Cc1ncsc1C(=O)NCc1ccnc(OCC(F)(F)F)c1`, the INHIBITION is given as 73.05%. Consider `COc1nccnc1N1CCC2(CCCN(C(C)C)C2=O)C1` (stereo not drawn), for which the INHIBITION is given as -9.17%.

Take `O=C(NCCn1ccc(-c2ccncc2)n1)c1ccc2c(c1)OCO2`: the INHIBITION turned out to be 64.5%. The same measure for `Cc1cnn(CC2CN(Cc3csc(C(C)C)n3)CCO2)c1` (stereo not drawn): 9.64%; for `Cc1cnn(CC2CCN(c3cc(C(C)C)nc4ccnn34)CC2)c1`: 21.2%.

For the compound `Cc1occc1C(=O)N1CCC2(CCN(Cc3cccs3)C2)CC1`, the INHIBITION was -33.9%.

Turning to `Cc1cnn(CCNCC(=O)Nc2ccc(Cl)cn2)c1`, the INHIBITION is recorded as -106%. The same measure for `CCN(C(=O)Nc1cccnc1OC)C1CC1`: 53.5%.

With `Cc1nc(CCN)cc(N2CCC(O)(c3ccccc3)C2)n1` (stereo not drawn), the INHIBITION is 7.1%. For `O=C(NCCn1ccnc1)N1CCCN(Cc2cccs2)CC1`, the INHIBITION is -39.7%. Consider `Cc1ccccc1C(=O)N1CC(C(=O)NCC2CC2)C2(CCOCC2)C1` (stereo not drawn), for which the INHIBITION stood at -41.4%. For `CN(CCCc1cc(-c2ccc(F)cc2)n(C)n1)CC(N)=O`, the INHIBITION was -65.6%. The same measure for `CCN1CC(CN(C)Cc2nc(-c3ccc(C)o3)oc2C)CC1=O` (stereo not drawn): 34.2%.

In the case of `NC(=O)c1cc2c(nc1Oc1ccc(CN3CCCC3)cc1F)CCC2`, the INHIBITION is 67%. With `c1cnc(N2CCCC3(CCN(CC4CCC4)C3)C2)nc1` (stereo not drawn) the figure was 55.5%; with `COCCN1CCC(CNC(=O)C2(c3cccc(Cl)c3)CC2)C1` (stereo not drawn), 30.6%; with `COc1ccc2cc(C(=O)N3CC[C@H](CO)[C@H](O)C3)n(C)c2c1`, 27.6%. The same measure for `COCc1nc(CN2CCOC(CN(C)c3cccnn3)C2)cs1` (stereo not drawn): -8.11%; for `Cn1nc(C2CCCN(C(=O)Cc3ccsc3)C2)c2nccnc21` (stereo not drawn): 48.3%; for `c1cn2c(n1)CN(Cc1ccsc1)CC(Cn1cncn1)C2` (stereo not drawn): 49.7%.

Consider `Cc1n[nH]c(C)c1NC(=O)NCc1ccccn1`, for which the INHIBITION amounted to 8.59%. As to `Cn1ccnc1CN1CCCC(Cc2ccnc3ccncc23)CC1` (stereo not drawn), the INHIBITION was 29.3%.

With `Cc1ccc2c(c1)SCC(=O)N2CC(=O)N1CCCC1c1cc(C)on1` (stereo not drawn), the INHIBITION is -1.45%. With `CC(CNCc1ccc(Cl)cc1)Oc1ccccn1` (stereo not drawn) the figure was 11.4%; with `Cc1csc2c(=O)n(CCSc3cnn[nH]3)cnc12`, 18.5%. With `CCS(=O)(=O)CCNC(=O)c1cc2n(n1)CCCO2` the figure was -16.3%; with `CN(Cc1ccc([S+](C)[O-])cc1)c1cncc(Cl)n1` (stereo not drawn), 52.2%.

As for `COc1ccc(CC(=O)N2CC[C@@H]3[C@H](CC2)N(C)CCS3(=O)=O)cc1`, the INHIBITION worked out at 18.5%. `CNCC(=O)N1CCCC1c1cncc(Oc2ccc(F)cc2)n1` (stereo not drawn): the INHIBITION was 38.2%. For the compound `O=C(CCn1cnnn1)N1CCCC(CO)(CCc2ccccc2)C1` (stereo not drawn), the INHIBITION is on record as 39.8%. Turning to `O=C1C(N2CCOCC2)CCCN1Cc1cccc(C(F)(F)F)c1` (stereo not drawn), the INHIBITION turned out to be 50.8%. With `Cc1ccc(NC(=O)NCC(c2cnn(C)c2)N(C)C)c(C)c1` (stereo not drawn), the INHIBITION is 57.7%. The same measure for `COc1ccccc1OC1CCN(C(=O)c2cnc(C)s2)CC1`: 12.7%; for `CS(=O)(=O)NCc1cncc2c1CCN(C(=O)c1cccnc1)C2`: 4.57%.

In the case of `CC(C)COc1cncc(N2CCCN(CC(F)(F)F)CC2)n1`, the INHIBITION was -1.04%. Take `Cc1c(Cl)cccc1NCc1nc2n(n1)CCCCC2`: the INHIBITION was 26.7%. The same measure for `CN(C)c1cc2c(nn1)CCN(C(=O)C1Cc3ccccc3O1)C2` (stereo not drawn): 56.4%.

Turning to `CC1(c2ccccc2)CCCN(Cc2cncn2C2CC2)C1` (stereo not drawn), the INHIBITION was found to be 50.7%.

For `CN1CCOC(CNCc2coc(-c3cccc(F)c3)n2)C1` (stereo not drawn), the INHIBITION was determined as 57.8%. With `Cc1cc(C)n(CC2CN(Cc3noc(C)n3)CCO2)n1` (stereo not drawn) the figure was 5.7%; with `COc1ccc(C(=O)N2C[C@@H](O)[C@H](NCc3cnc(C)cn3)C2)cc1`, 35.15%; with `CN(Cc1nnc(C2CC2)o1)C1CCCN(c2cccnn2)C1` (stereo not drawn), -9.76%. The same measure for `CCCS(=O)(=O)N1C[C@@H]2COC[C@]2(CN2CCOCC2)C1`: 6.83%; for `CC(C)(C)n1cc(C2=CCN(CCc3ccccn3)CC2)cn1`: 18.7%. With `CS(=O)(=O)NCc1nnc2n1CCN(Cc1cccs1)C2` the figure was 34.7%. Take `CC(NC(=O)CNc1cc2c(cc1Cl)NC(=O)CO2)c1ccco1` (stereo not drawn): the INHIBITION is 17.1%. With `Cc1nc(CO[C@@H]2CN(Cc3cnn(C)c3)[C@@H]3COC[C@@H]32)cs1` the figure was 50.1%; with `CCn1cc(NC(=O)NCC(O)c2ccccc2)cn1` (stereo not drawn), -30.4%. With `COCc1cncc2c1CCN(Cc1cnn(C)c1)C2` the figure was -26.2%; with `COc1ccc(CNC(=O)CCN2C[C@@H](C)[C@](O)(C3CC3)C2)cc1`, 25.4%. As for `Cc1ccc(N2CCC3(CCN(Cc4ccccn4)CC3)CC2)nn1`, the INHIBITION was determined as -42.6%. With `CCN1CCC(NC(=O)CNC(C)Cn2cccn2)CC1` (stereo not drawn) the figure was 88.6%; with `c1cc(CN2CCCC(c3nnc(-c4cnccn4)o3)C2)ccn1` (stereo not drawn), 26.8%. As to `Cc1cccc2c1cnn2CCCNC(=O)CCCC(=O)O`, the INHIBITION was 60.1%. The same measure for `O=C(CC1CCN(c2ncnc3cccc(F)c23)CC1)N1CCCC1`: -18.5%; for `CN1CCOCC12CCN(Cc1ccoc1)CC2`: -13.2%. With `CNC(=O)c1cc2c(nc1NCC1CC1)CCN(c1ncccn1)CC2` the figure was -17.1%.

The record behind these values is ChEMBL document CHEMBL4513216, “Probing the Open Global Health Chemical Diversity Library for Multistage-Active Starting Points for Next-Generation Antimalarials” (ACS Infect Dis, 2020).
